The nature of experiment [1]: compounds binding Alexa647 anti-His antibody – biochemical, small-molecule microarray, 635 nm fluorescence, artefact control for SMM control protein annotation, primary screen (AID 1128).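 Note: score merges feature fluorescence with signal-to-noise for each printed compound spot.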 To be noted: higher = more signal.
Experiment [2] relates to Human papillomavirus type 1a E7 protein (residues 1-88). The experiment can be described thus: HPV1a E7 small-molecule binders, primary screen, biochemical, small-molecule microarray, residues 1-88, 635 nm (AID 1129). Particulars: small-molecule microarray binding, fluorescence 635 nm; higher = more signal.
Experiment [3] deals with Focal adhesion kinase 1 (Homo sapiens) (UniProt Q05397). As to the kind of experiment: PTK2 protein binding on printed compound slides – biochemical, small-molecule microarray, 635/667 nm fluorescence, BSA, DTT, primary screen (AID 1130).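 Note: composite of spot emission at 667 nm and signal to noise over triplicate slides.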 To be noted: 635 nm fluorescence, higher = more signal.
The subject of experiment [4] is Fibrinogen (Alexa647-labelled). The experiment can be described thus: Alexa647-fibrinogen binding to printed small molecules – biochemical, small-molecule microarray, 635/667 nm fluorescence, artefact control for SMM control-protein annotation, profiling panel (AID 1131).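 Note: z-score merges 667 nm fluorescence with per-spot signal-to-noise over triplicate slides.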 Particulars: fibrinogen-A647 binding fluorescence, higher = more signal.
Experiment [5] addresses Follistatin (Homo sapiens) (UniProt P19883). The experiment can be described thus: FST protein binding to printed compounds – biochemical, small-molecule microarray, 635/667 nm fluorescence, primary screen (AID 1132). To be noted: 635 nm fluorescence, higher = more signal.
Experiment [6] deals with Fibroblast growth factor 2 (Homo sapiens) (UniProt P09038). The experiment can be described thus: basic fibroblast growth factor binding to printed compounds – biochemical, small-molecule microarray, 635/667 nm fluorescence, primary screen (AID 1133). Particulars: FGF2, fluorescence 635/667, higher = more signal.
A short description of experiment [7]: JC-1 mitochondrial potential readout, lung cancer cells – cell-based, A549, JC-1 fluorescence, basal, 24 h, 100 nL, profiling panel (AID 1138).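 Note: A549 lung adenocarcinoma cells under basal conditions with no added stimulus; test concentration not given here.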 Particulars: higher = more signal.
Another experiment has as its system Lefty1. As to the kind of experiment: Lefty1 protein binding to printed compounds – biochemical, small-molecule microarray, 635/667 nm fluorescence, primary screen (AID 1139). Particulars: fluorescence 635/667, higher = more signal.
For experiment [8], the system named is wheat germ agglutinin (Triticum aestivum), Alexa647-labelled. The experiment can be described thus: Alexa647-WGA lectin binding to printed small molecules – biochemical, small-molecule microarray, 635/667 nm fluorescence, artefact control for SMM control-protein annotation, profiling panel (AID 1140).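 Note: score merges 667 nm feature emission with signal to noise over triplicate slides.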 To be noted: WGA-A647 binding, 635 nm fluorescence, higher = more signal.

The target in experiment [9] is Luciferin 4-monooxygenase (Photinus pyralis) (UniProt P08659). The experiment can be described thus: inhibition of purified Photinus pyralis luciferase – biochemical, luminescence, purified enzyme, 2006 set, primary screen (AID 1141).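 Note: cell-free assay with purified firefly luciferase at 100 ng per well in PBS; test concentration not given here.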 To be noted: purified firefly luciferase, SteadyGlo luminescence, 30 min; higher = more signal, called active from +8 up or from −8 down.

The test system of experiment [10] is Wnt5a (protein binding on small-molecule microarray). As to the kind of experiment: small molecules binding Wnt5a protein – biophysical, small-molecule microarray, 635/667 nm fluorescence, primary screen (AID 1142).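 Note: fluorescence read at 667 nm with signal to noise per printed feature.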 To be noted: 635 nm fluorescence, higher = more signal.
A short description of experiment [11]: ATP-based viability of Huh7 replicon cells – cell-based, CellTiter-Glo luminescence, basal, 48 h, cytotoxicity control for HCV replication inhibitor project, primary screen (AID 1143).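 Note: Huh7 hepatoma cells carrying a hepatitis C replication reporter with no stimulus; test concentration not given here.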 Particulars: higher = more signal, called active from +8 up or from −8 down. For orientation: A replicon is a self-replicating genome or part of one, used to study replication in cells.

The nature of experiment [12]: Pseudomonas biofilm growth suppression – PAO1 strain, BacTiter-Glo luminescence, LB-PBS, primary screen (AID 1144). To be noted: P. aeruginosa PAO1 biofilm, 12 h, higher = more signal.
Experiment [13] can be described thus: basal CRE-LacZ reporter activity in PC12 – cell-based, unstimulated, primary screen (AID 1145). To be noted: no forskolin, luminescence, 4.5 h, higher = more signal, called active from +8 up or from −8 down.
Experiment [14] in a line: forskolin-driven CRE-LacZ activity in PC12 – cell-based, CRE-LacZ reporter, forskolin-stimulated, primary screen (AID 1146).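 Note: PC12 cells with 6xCRE LacZ reporter stimulated by forskolin 10 µM; beta-galactosidase reporter signal reflecting CREB driven transcription.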 Particulars: luminescence, 4.5 h, higher = more signal, called active from +8 up or from −8 down.
The target of experiment [15] is Streptavidin (Streptomyces avidinii) (UniProt P22629). As to the kind of experiment: compounds binding control protein streptavidin – biophysical, small-molecule microarray, 635/667 nm fluorescence, artefact control for SMM compound annotation, primary screen (AID 1147).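 Note: signal reflects streptavidin binding to arrayed compounds as a control protein.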 Particulars: higher = more signal.
Experiment [16] can be described thus: probe aInhba binding on compound microarray – biochemical, small-molecule microarray, 635/667 nm fluorescence, primary screen (AID 1148).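 Note: score merges 667nm spot fluorescence with signal-to-noise for antibody binding to printed compounds.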 To be noted: higher = more signal.
Experiment [17] deals with Torsin-1A (Homo sapiens) (UniProt O14656). The experiment can be described thus: TOR1A wild-type binding on microarray – cell lysate, small-molecule microarray, lysate, 635/667 nm, primary screen (AID 1149). To be noted: COS7 hTOR1A-WT lysate, 635 nm fluorescence, higher = more signal.
Experiment [18] shares this target. The experiment can be described thus: torsin A mutant lysate binding on microarrays – cell lysate, small-molecule microarray, COS7 lysate, 635/667 nm fluorescence, primary screen (AID 1150).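 Note: score pools 667 nm emission and signal to noise measuring lysate protein binding.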 Particulars: COS7 hTOR1A mutant lysate, 635 nm fluorescence, higher = more signal.
In experiment [19] the test system is Sonic hedgehog protein (Shh). As to the kind of experiment: Sonic hedgehog microarray binding compounds – biochemical, small-molecule microarray, 635/667 nm fluorescence, primary screen (AID 1151).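 Note: Shh protein binding to compounds spotted on small-molecule microarray slides; score combines spot fluorescence intensity with signal-to-noise across triplicate slides.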 To be noted: 635 nm fluorescence, higher = more signal.

The structures appear in SMILES notation. Active and inactive are the calls of the source. Unless noted, the rule behind the calls is not given here.

Chain of Luciferin 4-monooxygenase (Photinus pyralis) (P08659 whole entry, looked up): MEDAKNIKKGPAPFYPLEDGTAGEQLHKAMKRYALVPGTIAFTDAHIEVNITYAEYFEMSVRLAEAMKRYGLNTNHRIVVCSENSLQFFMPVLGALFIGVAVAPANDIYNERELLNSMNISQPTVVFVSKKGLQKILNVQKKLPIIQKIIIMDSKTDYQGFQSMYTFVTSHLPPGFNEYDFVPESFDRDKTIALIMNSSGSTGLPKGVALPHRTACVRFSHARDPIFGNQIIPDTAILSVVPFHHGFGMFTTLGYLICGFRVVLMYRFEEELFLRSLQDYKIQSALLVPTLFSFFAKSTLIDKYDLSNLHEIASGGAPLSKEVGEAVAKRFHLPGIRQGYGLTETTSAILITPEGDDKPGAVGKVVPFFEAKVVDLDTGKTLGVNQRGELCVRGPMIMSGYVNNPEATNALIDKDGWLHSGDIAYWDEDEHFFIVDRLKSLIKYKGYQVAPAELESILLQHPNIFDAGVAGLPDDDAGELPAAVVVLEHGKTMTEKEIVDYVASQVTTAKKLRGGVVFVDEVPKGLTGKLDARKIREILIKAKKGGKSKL
Chain of Torsin-1A (Homo sapiens) (O14656 whole entry, looked up): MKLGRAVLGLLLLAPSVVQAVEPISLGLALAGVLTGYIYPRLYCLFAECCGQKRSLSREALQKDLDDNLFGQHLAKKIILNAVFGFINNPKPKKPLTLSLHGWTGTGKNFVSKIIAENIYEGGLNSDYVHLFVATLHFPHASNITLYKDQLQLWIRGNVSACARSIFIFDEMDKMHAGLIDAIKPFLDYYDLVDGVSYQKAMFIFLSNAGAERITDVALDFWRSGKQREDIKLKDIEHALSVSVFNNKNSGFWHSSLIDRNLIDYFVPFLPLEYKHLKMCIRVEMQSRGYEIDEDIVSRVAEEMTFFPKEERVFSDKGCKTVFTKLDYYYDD
Chain of Follistatin (Homo sapiens) (P19883 whole entry, looked up): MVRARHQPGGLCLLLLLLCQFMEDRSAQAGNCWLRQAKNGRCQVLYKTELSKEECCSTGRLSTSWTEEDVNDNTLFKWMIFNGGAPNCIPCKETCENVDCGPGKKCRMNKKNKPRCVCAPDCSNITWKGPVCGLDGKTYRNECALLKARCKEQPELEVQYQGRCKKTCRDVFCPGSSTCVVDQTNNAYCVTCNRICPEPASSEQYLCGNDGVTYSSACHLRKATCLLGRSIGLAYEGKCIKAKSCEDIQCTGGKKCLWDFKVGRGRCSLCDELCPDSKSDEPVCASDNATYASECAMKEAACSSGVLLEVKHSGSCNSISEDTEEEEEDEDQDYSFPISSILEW
Chain of Focal adhesion kinase 1 (Homo sapiens) (Q05397 whole entry, looked up): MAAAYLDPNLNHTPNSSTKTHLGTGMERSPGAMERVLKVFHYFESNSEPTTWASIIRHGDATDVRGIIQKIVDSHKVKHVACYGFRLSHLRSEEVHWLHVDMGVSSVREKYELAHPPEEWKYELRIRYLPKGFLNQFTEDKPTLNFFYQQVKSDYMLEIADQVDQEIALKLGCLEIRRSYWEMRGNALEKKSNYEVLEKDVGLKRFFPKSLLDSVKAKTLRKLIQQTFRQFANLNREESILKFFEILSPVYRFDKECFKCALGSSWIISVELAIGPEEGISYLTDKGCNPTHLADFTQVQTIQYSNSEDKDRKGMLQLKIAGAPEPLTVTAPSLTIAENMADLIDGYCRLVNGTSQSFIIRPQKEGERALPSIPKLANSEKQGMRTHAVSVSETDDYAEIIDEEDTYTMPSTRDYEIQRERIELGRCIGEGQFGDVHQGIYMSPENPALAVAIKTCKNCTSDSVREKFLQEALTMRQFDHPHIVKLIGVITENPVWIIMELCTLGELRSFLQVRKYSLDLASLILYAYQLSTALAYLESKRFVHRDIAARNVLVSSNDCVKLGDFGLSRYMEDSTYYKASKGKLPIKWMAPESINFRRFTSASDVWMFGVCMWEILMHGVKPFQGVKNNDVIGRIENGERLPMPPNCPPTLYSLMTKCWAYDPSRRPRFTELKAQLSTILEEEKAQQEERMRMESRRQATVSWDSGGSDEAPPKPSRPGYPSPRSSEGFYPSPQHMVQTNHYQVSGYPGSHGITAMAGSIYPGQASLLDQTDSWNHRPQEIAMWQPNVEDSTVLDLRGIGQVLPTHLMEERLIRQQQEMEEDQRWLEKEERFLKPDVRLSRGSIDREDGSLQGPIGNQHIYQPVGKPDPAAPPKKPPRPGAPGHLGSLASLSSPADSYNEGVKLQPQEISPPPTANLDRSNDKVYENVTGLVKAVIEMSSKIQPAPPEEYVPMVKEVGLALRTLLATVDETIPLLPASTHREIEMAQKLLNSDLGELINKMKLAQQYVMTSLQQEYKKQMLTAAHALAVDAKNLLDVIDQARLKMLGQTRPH
Chain of Streptavidin (Streptomyces avidinii) (P22629 whole entry, looked up): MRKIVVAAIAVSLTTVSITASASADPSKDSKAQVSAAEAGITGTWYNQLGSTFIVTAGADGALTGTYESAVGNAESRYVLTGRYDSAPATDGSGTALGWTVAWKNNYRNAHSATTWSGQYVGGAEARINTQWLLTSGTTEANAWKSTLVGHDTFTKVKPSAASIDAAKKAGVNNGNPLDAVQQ
Chain of Fibroblast growth factor 2 (Homo sapiens) (P09038 whole entry, looked up): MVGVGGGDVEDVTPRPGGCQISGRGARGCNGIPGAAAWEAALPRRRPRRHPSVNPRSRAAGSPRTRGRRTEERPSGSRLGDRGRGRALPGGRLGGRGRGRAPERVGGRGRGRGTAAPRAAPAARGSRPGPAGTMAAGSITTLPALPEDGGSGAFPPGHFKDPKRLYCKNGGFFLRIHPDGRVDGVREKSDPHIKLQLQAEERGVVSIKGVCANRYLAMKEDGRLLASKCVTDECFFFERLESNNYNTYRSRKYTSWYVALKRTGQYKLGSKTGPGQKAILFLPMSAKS

On to `C=CC[C@]1(C(N)=O)N=C(c2ccc(OCCCO)cc2)O[C@H]1c1ccccc1N=[N+]=[N-]`, for which the composite z-score in experiment [1] was 1.98; in [2], 0.766; in experiment [3] it was -0.336; in experiment [4] it was 0.753; in experiment [5] it was 1.12; in [6], 0.812. For the same compound, the composite z-score with Lefty1 was -0.0005; in experiment [8], 0.762; in experiment [10], 0.423; in experiment [15], 0.489; in experiment [16], 0.0857; with Torsin-1A (Homo sapiens) [17] it was 0.534. In addition, the figures for the composite z-score (with Torsin-1A (Homo sapiens) [18]; in experiment [19]) were 1.62 and 0.0211, respectively. Moreover, the z-score in experiment [7] was 1.62; in experiment [9] it was -14.1 (active); in experiment [11], -1.05 (inactive); in [12], 0.348 (inactive); in experiment [13], 0.432 (inactive); in [14] it was -1.81 (inactive).
Consider `C=C(CCCC)/C(=C/C[C@@H](OC(C)=O)c1ccc(OCCO)cc1)c1cc(C(=O)OC)ccc1OC`, for which the composite z-score in experiment [1] was -0.435; in [2] it was 0.858; in experiment [3] it was 0.304; in experiment [4], -0.156; in experiment [5], 0.335; in [6] it was -0.0009. Also, the composite z-score in the experiment on Lefty1 was 0.548; in experiment [8] it was 0.94; in [10] it was -0.0169; in [15], 0.313; in experiment [16] it was -0.176; with Torsin-1A (Homo sapiens) [17], 0.929. In addition, the composite z-score in the experiment with Torsin-1A (Homo sapiens) [18] amounted to 0.687; in experiment [19], 1.04. In addition, the z-score in experiment [7] was 1.85; in experiment [9], -1.07 (inactive); in experiment [11], -3.57 (inactive); in experiment [12], 0.412 (inactive); in experiment [13], 5.45 (inactive); in experiment [14], 0.574 (inactive).
With `CCCCCCc1nc(-c2ccc(OC)nc2)c(C)c2c1[Si](C(C)C)(C(C)C)OC2`, the composite z-score is 0.975 in [1]; -0.461 in experiment [2]; 0.0484 in [3]; -0.52 in [4]; 0.553 in experiment [5]; 0.0695 in [6]. Further, the composite z-score was 0.524 in the experiment with Lefty1; -0.491 in experiment [8]; -0.0701 in experiment [10]; -0.2 in [15]; 0.0536 in experiment [16]; 0.397 with Torsin-1A (Homo sapiens) [17]. For the same compound, the composite z-score is -0.57 with Torsin-1A (Homo sapiens) [18] and 0.417 in experiment [19]. In addition, the z-score in [7] is -0.498; in [9] it was 0.146 (inactive); in [11] it was -2.75 (inactive); in experiment [12] it was -1.13 (inactive); in [13], 0.106 (inactive); in [14] it was -0.556 (inactive).
In the case of `C=CC[C@@]1(C(=O)NCCCOC)N=C(c2ccc(OCCCO)cc2)O[C@@H]1c1ccccc1CN=[N+]=[N-]`, the composite z-score was 2.86 in [1]; 1.21 in experiment [2]; 0.117 in experiment [3]; 1.01 in [4]; 1.15 in experiment [5]; 0.312 in [6]. For the same compound, the composite z-score in the experiment on Lefty1 is 0.309; in experiment [8] it was 0.719; in experiment [10], 0.645; in [15] it was 0.706; in [16], 0.0921; with Torsin-1A (Homo sapiens) [17], 0.112. Further, the composite z-score in the experiment with Torsin-1A (Homo sapiens) [18] is 0.734; in experiment [19] it was 0.0532. Also, the z-score in experiment [7] was 1.7; in [9], 0.645 (inactive); in [11], -3.72 (inactive); in experiment [12] it was -0.584 (inactive); in experiment [13], -0.45 (inactive); in experiment [14], -0.48 (inactive).
With `CO[C@H]1O[C@H](CO)[C@@H](OC(=O)Nc2ccccc2)[C@@H]2OC(=O)[C@@H](Cc3ccccc3)C/C=C/C[C@H](Cc3ccccc3)C(=O)O[C@@H]12`, the composite z-score came out at 2.4 in experiment [1]; 0.426 in experiment [2]; 0.348 in experiment [3]; 0.0766 in [4]; 0.661 in experiment [5]; 0.0861 in experiment [6]. Further, the composite z-score was 0.449 in the experiment with Lefty1; 0.95 in experiment [8]; 0.129 in experiment [10]; -0.304 in [15]; -0.0719 in experiment [16]; 0.433 in the experiment with Torsin-1A (Homo sapiens) [17]. Moreover, the composite z-score was determined as 1.93 with Torsin-1A (Homo sapiens) [18] and 0.591 in experiment [19]. In addition, the z-score in [7] was -0.282; in [9], -0.283 (inactive); in experiment [11] it was -0.0611 (inactive); in [12] it was -0.213 (inactive); in experiment [13], -0.403 (inactive); in experiment [14], -0.656 (inactive).

Values taken from PubChem BioAssay.
